# Measured values: PubChem BioAssay (EPA / NIEHS)
# Results filed as inconclusive are left out. Activity calls are given as the source filed them. Rule for the calls, unless noted: active = hit-call score of the fitted dose curve at least 0.9, where 1 is the maximum; inconclusive = response in the unintended direction; inactive = score below 0.9.
# Assays:
# [1] = molecular target: Glucocorticoid receptor (Homo sapiens) (UniProt P04150); experiment: ATG_GR_TRANS: Attagene TRANS-FACTORIAL HepG2 Assay for human Glucocorticoid Receptor (GR) (AID 2282978); conditions: HepG2 Attagene TRANS GR reporter, mRNA transcription;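 note: activators score as hits since higher reporter transcript over DMSO is fitted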
# Summary of the method: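 HepG2 cells transiently transfected with multiplexed reporter units in which chimeric NR-GAL4 proteins drive GAL4-UAS reporters; 24 h compound exposure. Reporter mRNA measured by RT-PCR, 6-FAM labelling, HpaI digestion and capillary electrophoresis; gain-of-signal fitted versus DMSO.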
# [2] = molecular target: Oxysterols receptor LXR-alpha (Homo sapiens) (UniProt Q13133); experiment: ATG_LXRa_TRANS: Attagene TRANS-FACTORIAL HepG2 Assay for human Liver X Receptor alpha (LXRa) (AID 2282980); conditions: HepG2 Attagene TRANS reporter, LXRa transactivation
# Summary of the method: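 Transient HepG2 transfectants, 24 h dosing, RT-PCR/CE mRNA reporter quantitation; gain-of-signal vs DMSO.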
# [3] = molecular target: Oxysterols receptor LXR-beta (Homo sapiens) (UniProt P55055); experiment: ATG_LXRb_TRANS: Attagene TRANS-FACTORIAL HepG2 Assay for human Liver X Receptor beta (LXRb) (AID 2282981); conditions: HepG2 Attagene TRANS GAL4-LXRb reporter, mRNA
# Summary of the method: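 Cells: HepG2, transiently transfected with GAL4-UAS reporter units plus LXRb-Gal4 fusion. Treatment: 24 h. Detection: reporter mRNA by RT-PCR, 6-FAM labelling, HpaI digestion, capillary electrophoresis.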
# [4] = ATG_M_32_TRANS: Attagene TRANS-FACTORIAL HepG2 Assay for M32 Transcription Factor (Internal Marker) (AID 2282984); conditions: HepG2 Attagene TRANS M32 internal marker reporter;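 note: transcript level of a background control reporter unit measured by RT-PCR and capillary electrophoresis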
# Summary of the method: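 Using transiently transfected HepG2 cells exposed to test chemicals for 24 h, reporter transcripts are converted to labelled cDNA fragments and quantified by capillary electrophoresis. DMSO defines the activity baseline.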
# [5] = molecular target: Transcriptional activator Myb (Homo sapiens) (UniProt P10242); experiment: ATG_Myb_CIS: Attagene CIS-FACTORIAL HepG2 Assay for human Myeloblastosis (Myb) Proto-Oncogene Transcription Factor (AID 2282986; active = hit-call score of the fitted dose curve at least 0.9, where 1 is the maximum; inactive = score below 0.9); conditions: HepG2 Attagene CIS-FACTORIAL Myb reporter transcription; actives raise or lower the signal
# Summary of the method: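 HepG2 cells were transiently transfected with cis-regulated multiple reporter transcription units reflecting endogenous Myb activity, then exposed to compound for 24 hours. Reporter mRNA was measured by RT-PCR with capillary electrophoresis; bidirectional fitting versus DMSO baseline.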
# [6] = ATG_M_06_TRANS: Attagene TRANS-FACTORIAL HepG2 Assay for M06 Transcription Factor (Internal Marker) (AID 2282983); conditions: HepG2 Attagene TRANS M06 internal marker reporter;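 note: reporter transcript level by RT-PCR then capillary electrophoresis fluorescence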
# Summary of the method: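 Measured by capillary electrophoresis of fluorescently labelled RT-PCR products, this endpoint reflects reporter mRNA in HepG2 cells harbouring exogenous NR-GAL4 reporter constructs after 24 h exposure, with DMSO as baseline.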
# [7] = molecular target: Hepatocyte nuclear factor 4-alpha (Homo sapiens) (UniProt P41235); experiment: ATG_HNF4a_TRANS: Attagene TRANS-FACTORIAL HepG2 Assay for human Hepatocyte Nuclear Factor 4 alpha (HNF4a) (AID 2282982); conditions: HepG2 HNF4a transactivation reporter, mRNA readout
# Summary of the method: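 Transfected HepG2 reporter cells are dosed for 24 h; reporter RNA is reverse-transcribed, amplified, fluorescently labelled and HpaI-digested before CE sizing. Positive-direction fit against DMSO.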
# [8] = molecular target: Nuclear receptor subfamily 4 group A member 2 (Homo sapiens) (UniProt P43354); experiment: ATG_NURR1_TRANS: Attagene TRANS-FACTORIAL HepG2 Assay for human Nuclear Receptor Related Protein 1 (NURR1) (AID 2282985); conditions: HepG2 Attagene TRANS reporter, mRNA readout
# Summary of the method: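 Cells: HepG2, transiently transfected. Exposure: 24 h. Detection: fluorescence of labelled RT-PCR products separated by capillary electrophoresis; upward fit versus DMSO.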
# [9] = molecular target: Bile acid receptor (Homo sapiens) (UniProt Q96RI1); experiment: ATG_FXR_TRANS: Attagene TRANS-FACTORIAL HepG2 Assay for Farnesoid X Receptor (FXR) (AID 2282979); conditions: HepG2 Attagene TRANS FXR-GAL4 reporter transcription;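 note: hits raise reporter mRNA above DMSO so AC50 marks FXR activation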
# Summary of the method: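 Chimeric FXR-GAL4 activity in transiently transfected human HepG2 liver cells is scored as induction of reporter mRNA after 24 h of dosing. Detection uses RT-PCR with fluorescent labelling and capillary electrophoresis, with DMSO serving as baseline.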
# Sequence of Glucocorticoid receptor (Homo sapiens) (P04150 whole entry, looked up, the tested form may be a part): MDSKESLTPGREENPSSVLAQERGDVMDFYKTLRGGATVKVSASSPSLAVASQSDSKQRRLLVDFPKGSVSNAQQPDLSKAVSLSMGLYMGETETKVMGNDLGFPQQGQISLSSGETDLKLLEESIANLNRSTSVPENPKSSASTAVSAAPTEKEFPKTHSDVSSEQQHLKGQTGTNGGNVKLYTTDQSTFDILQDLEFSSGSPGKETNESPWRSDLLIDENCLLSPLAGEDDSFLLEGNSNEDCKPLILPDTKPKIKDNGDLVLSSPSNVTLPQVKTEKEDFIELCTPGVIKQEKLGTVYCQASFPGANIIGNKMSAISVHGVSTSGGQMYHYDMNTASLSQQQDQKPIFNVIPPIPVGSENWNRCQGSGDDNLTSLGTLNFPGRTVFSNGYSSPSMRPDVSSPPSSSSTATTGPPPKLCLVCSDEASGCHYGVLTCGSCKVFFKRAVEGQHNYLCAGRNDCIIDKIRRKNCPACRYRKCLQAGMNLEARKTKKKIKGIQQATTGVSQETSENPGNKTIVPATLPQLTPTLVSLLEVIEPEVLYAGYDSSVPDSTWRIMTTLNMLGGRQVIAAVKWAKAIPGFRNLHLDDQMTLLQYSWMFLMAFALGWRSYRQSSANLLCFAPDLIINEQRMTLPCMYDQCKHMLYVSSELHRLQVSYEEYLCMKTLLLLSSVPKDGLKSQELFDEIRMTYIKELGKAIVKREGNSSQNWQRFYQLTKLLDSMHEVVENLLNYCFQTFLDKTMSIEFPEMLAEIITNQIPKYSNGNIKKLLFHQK
# Sequence of Oxysterols receptor LXR-beta (Homo sapiens) (P55055 whole entry, looked up, the tested form may be a part): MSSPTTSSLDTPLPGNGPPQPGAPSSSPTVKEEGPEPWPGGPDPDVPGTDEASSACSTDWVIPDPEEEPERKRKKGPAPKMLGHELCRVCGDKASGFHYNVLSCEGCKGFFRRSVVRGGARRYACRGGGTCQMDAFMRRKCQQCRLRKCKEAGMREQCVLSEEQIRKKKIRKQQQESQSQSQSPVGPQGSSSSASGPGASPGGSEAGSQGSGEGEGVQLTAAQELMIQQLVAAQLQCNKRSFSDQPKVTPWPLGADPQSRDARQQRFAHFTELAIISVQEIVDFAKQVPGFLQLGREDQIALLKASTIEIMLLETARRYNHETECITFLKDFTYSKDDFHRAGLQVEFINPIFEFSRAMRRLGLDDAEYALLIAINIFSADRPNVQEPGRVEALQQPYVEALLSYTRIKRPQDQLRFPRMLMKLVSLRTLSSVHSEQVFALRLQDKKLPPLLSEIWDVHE
# Sequence of Bile acid receptor (Homo sapiens) (Q96RI1 whole entry, looked up, the tested form may be a part): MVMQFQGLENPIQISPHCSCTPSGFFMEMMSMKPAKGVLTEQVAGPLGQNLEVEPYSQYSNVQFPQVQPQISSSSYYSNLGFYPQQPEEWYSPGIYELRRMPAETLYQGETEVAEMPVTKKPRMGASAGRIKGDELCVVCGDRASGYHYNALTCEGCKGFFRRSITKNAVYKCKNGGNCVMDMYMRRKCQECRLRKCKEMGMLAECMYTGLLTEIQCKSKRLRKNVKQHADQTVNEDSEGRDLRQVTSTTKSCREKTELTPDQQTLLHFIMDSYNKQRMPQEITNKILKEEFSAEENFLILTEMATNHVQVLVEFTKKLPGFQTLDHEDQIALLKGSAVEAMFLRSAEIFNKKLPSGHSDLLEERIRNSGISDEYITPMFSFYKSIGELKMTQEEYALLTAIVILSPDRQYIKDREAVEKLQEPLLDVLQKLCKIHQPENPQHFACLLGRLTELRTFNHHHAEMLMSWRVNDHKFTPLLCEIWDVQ
# Sequence of Transcriptional activator Myb (Homo sapiens) (P10242 whole entry, looked up): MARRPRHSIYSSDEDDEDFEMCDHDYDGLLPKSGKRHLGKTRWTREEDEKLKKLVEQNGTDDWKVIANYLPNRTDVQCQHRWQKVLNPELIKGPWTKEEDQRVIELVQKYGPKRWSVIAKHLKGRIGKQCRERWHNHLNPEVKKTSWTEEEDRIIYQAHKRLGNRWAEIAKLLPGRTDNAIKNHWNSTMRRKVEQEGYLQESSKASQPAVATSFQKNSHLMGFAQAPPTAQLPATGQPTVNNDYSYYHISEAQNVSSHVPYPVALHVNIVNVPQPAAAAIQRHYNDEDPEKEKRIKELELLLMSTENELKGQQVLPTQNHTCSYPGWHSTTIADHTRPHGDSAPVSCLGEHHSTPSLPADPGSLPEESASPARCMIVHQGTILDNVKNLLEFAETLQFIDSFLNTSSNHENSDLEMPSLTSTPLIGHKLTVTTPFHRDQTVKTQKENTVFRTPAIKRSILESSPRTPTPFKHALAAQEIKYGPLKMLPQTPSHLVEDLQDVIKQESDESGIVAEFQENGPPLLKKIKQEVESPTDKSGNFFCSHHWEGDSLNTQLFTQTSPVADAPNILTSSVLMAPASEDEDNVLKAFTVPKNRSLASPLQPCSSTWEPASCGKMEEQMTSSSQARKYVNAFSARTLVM
# Sequence of Nuclear receptor subfamily 4 group A member 2 (Homo sapiens) (P43354 whole entry, looked up): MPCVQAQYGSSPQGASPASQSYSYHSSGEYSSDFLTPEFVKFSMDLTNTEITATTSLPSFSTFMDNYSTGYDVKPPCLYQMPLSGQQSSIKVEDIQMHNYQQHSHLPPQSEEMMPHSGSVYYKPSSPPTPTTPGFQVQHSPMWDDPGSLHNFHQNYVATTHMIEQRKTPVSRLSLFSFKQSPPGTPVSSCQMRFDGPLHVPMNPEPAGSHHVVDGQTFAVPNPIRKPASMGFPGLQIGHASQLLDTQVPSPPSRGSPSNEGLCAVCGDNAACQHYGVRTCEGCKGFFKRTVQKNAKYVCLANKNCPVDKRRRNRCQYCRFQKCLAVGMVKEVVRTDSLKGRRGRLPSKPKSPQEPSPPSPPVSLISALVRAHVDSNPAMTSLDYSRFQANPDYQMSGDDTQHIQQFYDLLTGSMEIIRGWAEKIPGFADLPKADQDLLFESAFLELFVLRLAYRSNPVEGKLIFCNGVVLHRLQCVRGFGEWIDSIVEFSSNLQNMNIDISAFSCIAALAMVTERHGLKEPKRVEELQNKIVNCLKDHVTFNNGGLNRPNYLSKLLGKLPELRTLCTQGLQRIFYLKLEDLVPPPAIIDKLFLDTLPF
# Sequence of Oxysterols receptor LXR-alpha (Homo sapiens) (Q13133 whole entry, looked up): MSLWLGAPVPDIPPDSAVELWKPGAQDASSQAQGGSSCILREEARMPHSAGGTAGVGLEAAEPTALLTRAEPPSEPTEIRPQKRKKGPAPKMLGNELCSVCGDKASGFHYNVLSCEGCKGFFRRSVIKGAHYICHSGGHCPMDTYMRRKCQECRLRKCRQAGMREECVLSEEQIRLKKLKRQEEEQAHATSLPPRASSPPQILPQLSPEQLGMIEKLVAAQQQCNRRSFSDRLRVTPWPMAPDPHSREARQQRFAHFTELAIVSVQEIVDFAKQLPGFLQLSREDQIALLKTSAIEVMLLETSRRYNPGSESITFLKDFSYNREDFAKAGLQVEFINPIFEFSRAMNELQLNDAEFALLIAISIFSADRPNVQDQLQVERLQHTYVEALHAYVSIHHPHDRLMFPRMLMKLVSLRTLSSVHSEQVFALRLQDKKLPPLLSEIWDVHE
# Sequence of Hepatocyte nuclear factor 4-alpha (Homo sapiens) (P41235 whole entry, looked up): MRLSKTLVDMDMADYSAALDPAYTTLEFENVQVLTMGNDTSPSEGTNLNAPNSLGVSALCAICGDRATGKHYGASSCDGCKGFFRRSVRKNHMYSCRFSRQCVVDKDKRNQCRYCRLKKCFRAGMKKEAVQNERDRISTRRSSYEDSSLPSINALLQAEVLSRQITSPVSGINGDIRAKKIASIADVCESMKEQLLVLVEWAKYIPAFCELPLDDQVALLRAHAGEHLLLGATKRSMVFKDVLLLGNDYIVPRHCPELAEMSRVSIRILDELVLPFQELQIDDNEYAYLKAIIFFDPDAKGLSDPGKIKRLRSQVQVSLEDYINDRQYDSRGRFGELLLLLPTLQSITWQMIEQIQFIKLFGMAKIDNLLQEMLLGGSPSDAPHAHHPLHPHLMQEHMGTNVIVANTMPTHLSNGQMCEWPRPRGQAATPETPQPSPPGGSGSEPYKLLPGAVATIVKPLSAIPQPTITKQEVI
compound,measurement,setting,value
CCCC1CCCC(=O)O1 (configuration not stated),outcome,[1],inactive
same,outcome,[2],inactive
same,outcome,[3],inactive
same,outcome,[4],inactive
same,outcome,[5],inactive
Oc1ccccc1Cc1ccccc1O,outcome,[1],inactive
same,outcome,[2],inactive
same,outcome,[6],inactive
same,outcome,[4],inactive
same,outcome,[5],inactive
O=C(Oc1ccccc1)c1ccccc1C(=O)Oc1ccccc1,outcome,[1],inactive
same,outcome,[4],inactive
same,outcome,[5],inactive
N#Cc1ccc(C(c2ccc(C#N)cc2)n2cncn2)cc1,outcome,[1],inactive
same,outcome,[4],inactive
same,outcome,[5],inactive
C=C(C)C(=O)OCCOC(=O)C(=C)C,outcome,[1],inactive
same,outcome,[7],inactive
same,outcome,[6],inactive
same,outcome,[4],inactive
same,outcome,[5],inactive
CCCSSCCC,outcome,[1],inactive
same,outcome,[7],inactive
same,outcome,[6],inactive
same,outcome,[4],inactive
same,outcome,[8],inactive
same,outcome,[5],inactive
O=C(OCc1ccccc1)c1ccc(O)cc1,outcome,[9],inactive
same,outcome,[2],inactive
same,outcome,[3],inactive
same,outcome,[6],inactive
same,AC50,[8],158 µM (active)
C=CCCCCCCCCO,outcome,[1],inactive
same,outcome,[6],inactive
same,outcome,[4],inactive
same,outcome,[8],inactive
CC(=O)c1ccccc1O,outcome,[9],inactive
same,outcome,[2],inactive
same,outcome,[3],inactive
same,outcome,[4],inactive
same,outcome,[5],inactive
CCCCCC(=O)OCC,outcome,[9],inactive
CC(C)=CCCC(C)=CC#N,outcome,[1],inactive
same,outcome,[6],inactive
same,outcome,[4],inactive
same,outcome,[8],inactive
same,outcome,[5],inactive
